In the library only some 2.7% were active in any assay of this set; here they are far more common.
CFTR F508del cor = correctors of CFTR F508del function in bronchial epithelial cells | 350,000 compounds, 0.36% hits | CFBE cells, YFP halide quenching; stimulated with forskolin plus potentiator P3; % fluorescence drop versus neutral controls | activity (quench increase), % at 7.58 µM;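 active = mean added fluorescence quench of at least 8% versus neutral control, with both replicates also reaching 8%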;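 note: cells transiently co-express mutant CFTR-F508del with the halide-sensitive YFP; corrector assay measuring rescue of mutant channel to the surface after 24 h compound exposure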
Env fusion inh = blocks HIV Env-driven cell-cell fusion. HeLa-JRFL Env/CEM21 cell fusion, luciferase. 360,000 compounds, 1.1% hits. inhibition, % at 12.3 µM;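 active = mean replicate inhibition score of at least 50 and every replicate individually at or above 50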;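 note: 0% = plate neutral controls and 100% = maraviroc near 300 nM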
EWS-Fli block = inhibitors of EWS/Fli oncoprotein transcriptional activity; A673 NR0B1-luciferase reporter, viability-normalised; inhibition, % at 12.6 µM; 350,000 compounds, 0.67% hits;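 active = mean inhibition of at least 50% after viability correction, with every replicate also passing that limit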;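 note: firefly luciferase signal divided by Alamar Blue viability fluorescence both relative to DMSO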
GSIS activator = primary screen for activators of insulin secretion dependent on glucose, INS-1E cells, GLuc reporter luminescence. INS-1E GLuc reporter insulin secretion, 2-3 h. activation, % at 16.6 µM. 370,000 compounds, 0.61% hits. AID 743287;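 active = lowest replicate activation of at least 40%, so every replicate reaches that level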;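 note: 0% = median of neutral control wells and 100% = median of IBMX positive control wells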
PAX8 inh HTS = lowers PAX8-driven luciferase in RMG-I cells; AID 652154; inhibition, % at 12.6 µM; 360,000 compounds, 1.2% hits; RMG-I TPO-luciferase reporter, SteadyGlo, 24 h;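 active = mean replicate inhibition at least 60% with every replicate also reaching 60%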;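 note: luciferase light reporting Pax8 driven TPO promoter activity; plate controls were median of neutral control wells for no effect and mitoxantrone controls for full effect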
PGC1a acetyl inh = lowers PGC1a acetylation signal in U2OS cells; AlphaScreen anti-acetyl-lysine; with virally co-expressed GCN5 acetyltransferase; inhibition, % at 15.6 µM; 350,000 compounds, 0.17% hits; AID 651687;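 active = every replicate shows inhibition of at least 40%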;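 note: 0% = neutral control wells and 100% = positive control wells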
* hit, by the source's call; [ ] = remark or other dose.

Cc1ccc(-c2ccc3c(c2)O[C@@H](CN(C)Cc2ccncc2)[C@@H](C)CN([C@@H](C)CO)S3(=O)=O)cc1 was read as CFTR F508del cor 1, Env fusion inh 21[16.7 µM], EWS-Fli block 10, GSIS activator 27 and PGC1a acetyl inh 1.
`COC(=O)C1=C(C)N(Cc2cccc(C(F)(F)F)c2)C(=NCc2ccc3c(c2)OCO3)NC1CCc1ccccc1` (stereo not given) gave CFTR F508del cor -2, Env fusion inh 41, EWS-Fli block 14, GSIS activator 114* and PAX8 inh HTS -7.
For COC(=O)C1=C(C)N(Cc2cccc(C(F)(F)F)c2)C(=NCc2cc(OC)c(OC)c(OC)c2)NC1c1cccc(Cl)c1 (stereo not given) the results were CFTR F508del cor -2, Env fusion inh -7, EWS-Fli block 13, GSIS activator 25 and PAX8 inh HTS 7.
Screening CC(=O)Oc1ccc(N2C(=O)c3cccc4c([N+](=O)[O-])ccc(c34)C2=O)cc1 returned CFTR F508del cor 32*, Env fusion inh -77, EWS-Fli block 66*, GSIS activator -28, PAX8 inh HTS 44 and PGC1a acetyl inh 22.
Screening CN1/C(=C\C(=O)COC(=O)c2ccc([N+](=O)[O-])o2)C(C)(C)c2ccccc21 returned CFTR F508del cor 0, Env fusion inh -5, EWS-Fli block -2, GSIS activator -17, PAX8 inh HTS -21 and PGC1a acetyl inh -2.
COc1ccccc1CC(=O)N1CCN(c2cccc(C(F)(F)F)c2)CC1 was read as Env fusion inh 66* and PGC1a acetyl inh -7.
`O=C(OCn1ncc(Br)c(Br)c1=O)c1ccccc1Cl` gave GSIS activator 115* and PGC1a acetyl inh -3.
For NNC(=O)c1cccc(O)c1 the results were Env fusion inh inconclusive, GSIS activator 43*, PAX8 inh HTS -4 and PGC1a acetyl inh 13.
CC(C)CC#Cc1ccc2c(c1)O[C@H](CN(C)C(=O)C1CCCCC1)[C@@H](C)CN([C@@H](C)CO)S2(=O)=O was read as CFTR F508del cor 2, Env fusion inh 22[16.7 µM], EWS-Fli block 24, GSIS activator 55* and PGC1a acetyl inh 35.
For C[C@H]1CCCCO[C@H](CN(C)CC2CCCCC2)[C@@H](C)CN([C@@H](C)CO)C(=O)c2cc(NC(=O)Nc3ccccc3)ccc2O1 the results were CFTR F508del cor 1, Env fusion inh -6[16.7 µM], EWS-Fli block 0, GSIS activator -9, PAX8 inh HTS 69* and PGC1a acetyl inh 3.
For O=C(Nc1ccc2c(c1)[C@@H]1C[C@@H](CC(=O)N3CCCCC3)O[C@H](CO)[C@@H]1O2)C1CCOCC1 the results were CFTR F508del cor 0, Env fusion inh 2[16.7 µM], EWS-Fli block -4, GSIS activator 20, PAX8 inh HTS -7 and PGC1a acetyl inh -20.
Screening CCN(CC)CCN(C(=O)c1ccc(S(=O)(=O)N2CCCC2)cc1)c1nc2cc(C)cc(C)c2s1 returned CFTR F508del cor -1, Env fusion inh 5, GSIS activator 40* and PAX8 inh HTS -4.
Screening CCN(CC)NC(=O)Nc1ccccc1 returned CFTR F508del cor -1, Env fusion inh 9, EWS-Fli block -8, GSIS activator -2, PAX8 inh HTS 14 and PGC1a acetyl inh 4.
For O=C(Nc1ccc(F)cc1)c1cccnc1Oc1ccccc1 the results were CFTR F508del cor 2, Env fusion inh -5, EWS-Fli block 5, GSIS activator 89*, PAX8 inh HTS -26 and PGC1a acetyl inh 7.
`O=C(NC1CCCCCCC1)C1CCN(c2nc3ccccc3o2)CC1` gave Env fusion inh 75*.
For COc1cc(N(C)C)ccc1C=c1c2ccccc2n2c1cc(-c1ccccc1)[n+]2C the results were CFTR F508del cor -2, Env fusion inh 5, EWS-Fli block 36, GSIS activator -43, PAX8 inh HTS 88* and PGC1a acetyl inh 15.
Screening C[C@H](CO)N1C[C@H](C)[C@@H](CN(C)C(=O)C2CC2)Oc2cc(-c3cncnc3)ccc2S1(=O)=O returned CFTR F508del cor 6, Env fusion inh -13[16.7 µM], EWS-Fli block -11, GSIS activator -9 and PGC1a acetyl inh 6.
`O=C(Nc1ccc2c(c1)OCO2)N1[C@@H]2CNC[C@H]1C2c1ccc(/C=C/c2ccccc2)cc1` (stereo not given in full) gave CFTR F508del cor -1 and GSIS activator -13.
`CCC(=O)N(C)C[C@H]1Oc2cc(-c3cccc(F)c3)ccc2S(=O)(=O)N([C@H](C)CO)C[C@@H]1C` gave CFTR F508del cor 0, Env fusion inh 12[16.7 µM], EWS-Fli block 0, GSIS activator -6 and PGC1a acetyl inh 4.
O=C(c1ccc(Br)cc1)c1cc([N+](=O)[O-])ccc1N1CCOCC1 was read as CFTR F508del cor 12*, Env fusion inh -3, EWS-Fli block 46, GSIS activator 24 and PAX8 inh HTS 24.
COc1ccc(S(=O)(=O)Nc2ccc3c(c2)CC(=O)N([C@H](C)CO)C[C@H](C)[C@H](CN(C)S(=O)(=O)c2ccc(OC)cc2)O3)cc1 was read as CFTR F508del cor -2, Env fusion inh 56*[16.7 µM], EWS-Fli block 5, GSIS activator -16, PAX8 inh HTS 9 and PGC1a acetyl inh -5.
Screening Cc1ccc(NS(=O)(=O)c2ccc(C(=O)N3CCN(c4ncccn4)CC3)cc2)cc1 returned CFTR F508del cor 3, Env fusion inh 32, EWS-Fli block 16, GSIS activator -56, PAX8 inh HTS 23 and PGC1a acetyl inh -2.
`C[C@@H]1CCCCO[C@@H](CN(C)C(=O)Nc2cccc3ccccc23)[C@H](C)CN([C@H](C)CO)C(=O)c2cc(NS(=O)(=O)c3ccc(Cl)cc3)ccc2O1` gave CFTR F508del cor 6, Env fusion inh 20[16.7 µM], EWS-Fli block 8, GSIS activator 26, PAX8 inh HTS 94* and PGC1a acetyl inh -14.
Screening Cn1c(NCc2ccccc2F)nc2cc(-c3ccsc3)sc2c1=O returned CFTR F508del cor 8.1*, Env fusion inh 27, EWS-Fli block -2, GSIS activator -48, PAX8 inh HTS 22 and PGC1a acetyl inh -4.

Screening data from PubChem BioAssay.
